For test [1], the target named is Thyrotropin receptor (Homo sapiens) (UniProt P16473). Put plainly: qHTS assay to identify small molecule antagonists of the thyroid stimulating hormone receptor (TSHR) signaling pathway (AID 1259385; calls by dose curve; further: nearly all actives have a fitted effect of over 20% in size). Summed up:
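TSHR-HEK293 cells were plated and held 18 h at 37C/5% CO2, then given compound plus Ro20-1724 and stimulated with TSH at 1.5 ng/mL final. After 30 min at room temperature, cAMP was detected with cAMP-d2/anti-cAMP-cryptate (1 h) by fluorescence.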

A short description of test [2]: qHTS assay to identify small molecule agonists of the estrogen receptor alpha (ER-alpha) signaling pathway in the presence of an antagonist - cell viability counter screen (AID 1259386). Further: series mostly up to about 92 µM; nearly all actives have a fitted effect of over 30% in size. A digest of the protocol: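 Read-out: CellTiter-Fluor fluorescence after 1hr reagent incubation, measured in the same wells as the luciferase readout. VM7Luc4E2 cells were exposed to 15 compound concentrations with 10.0nM ICI-182,780 for 22hr at 37C.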
A general note: In qHTS, concentration-response curves come from the screen itself.

The target in test [3] is Progesterone receptor (Homo sapiens) (UniProt P06401). Put plainly: qHTS assay to identify small molecule agonists of the progesterone receptor (PR) signaling pathway (AID 1346784; calls by dose curve; further: nearly all actives have a fitted effect of over 30% in size). A digest of the protocol: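 Agonist mode, quantitative HTS format in a HEK 293T line expressing a UAS-controlled beta-lactamase reporter; 16 hr compound exposure at 37C in 2% charcoal-stripped FBS, then LiveBLAzer B/G FRET fluorescence.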
Sequence of Progesterone receptor (Homo sapiens) (P06401 whole entry, looked up): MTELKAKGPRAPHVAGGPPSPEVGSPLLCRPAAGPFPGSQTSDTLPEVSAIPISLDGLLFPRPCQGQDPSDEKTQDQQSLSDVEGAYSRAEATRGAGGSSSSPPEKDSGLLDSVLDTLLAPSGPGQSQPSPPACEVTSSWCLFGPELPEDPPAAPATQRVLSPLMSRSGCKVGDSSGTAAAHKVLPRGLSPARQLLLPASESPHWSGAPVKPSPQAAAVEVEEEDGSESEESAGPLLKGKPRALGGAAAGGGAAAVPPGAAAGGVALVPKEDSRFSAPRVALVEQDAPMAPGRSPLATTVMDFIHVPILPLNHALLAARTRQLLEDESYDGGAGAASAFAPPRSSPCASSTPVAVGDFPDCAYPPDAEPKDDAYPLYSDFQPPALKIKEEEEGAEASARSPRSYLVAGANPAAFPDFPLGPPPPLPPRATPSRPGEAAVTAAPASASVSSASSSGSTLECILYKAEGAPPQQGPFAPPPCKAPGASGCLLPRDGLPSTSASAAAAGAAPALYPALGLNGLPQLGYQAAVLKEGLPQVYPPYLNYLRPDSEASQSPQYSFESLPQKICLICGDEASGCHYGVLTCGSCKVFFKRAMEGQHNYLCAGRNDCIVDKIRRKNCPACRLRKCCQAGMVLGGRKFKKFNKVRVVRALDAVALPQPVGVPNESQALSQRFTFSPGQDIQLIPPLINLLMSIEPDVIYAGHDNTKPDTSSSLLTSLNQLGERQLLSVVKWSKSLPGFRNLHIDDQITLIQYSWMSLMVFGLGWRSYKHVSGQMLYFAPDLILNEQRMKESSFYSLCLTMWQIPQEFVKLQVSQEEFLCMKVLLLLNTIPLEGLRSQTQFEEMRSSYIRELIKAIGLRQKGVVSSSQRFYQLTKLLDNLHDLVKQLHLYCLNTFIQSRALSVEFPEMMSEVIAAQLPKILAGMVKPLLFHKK

Test [4] has the same target. Put plainly: qHTS assay to identify small molecule antagonists of the progesterone receptor (PR) signaling pathway (AID 1346795; active means well fitted inhibition curve with a large enough effect in the signal ratio in the repeat runs, not every such curve was filed as active; the % refers to the signal ratio). Summed up: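 HEK293T PR-UAS-bla reporter cells in charcoal-stripped serum (2%) received compound after a 6 hr settling period, followed by R5020 agonist at 1 nM final; 16 hr incubation preceded the FRET substrate step and fluorescence measurement.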

Test [5] in a line: qHTS assay to identify small molecule antagonists of the progesterone receptor (PR) signaling pathway - cell viability counter screen (AID 1346798). Further: series mostly up to about 92 µM; nearly all actives have a fitted effect of over 50% in size. A digest of the protocol:
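Same-well multiplex: after 16 hr at 37C with compound and R5020 stimulation, HEK293T cells carrying a UAS-bla reporter received LiveBLAzer substrate (2 hr RT), then CellTiter-Glo (30 min RT) for luminescent viability.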

The nature of test [6]: qHTS assay to identify small molecule agonists of the progesterone receptor (PR) signaling pathway - cell viability counter screen (AID 1346799; calls by dose curve; further: nearly all actives have a fitted effect of over 45% in size). A digest of the protocol:
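Counter screen for cytotoxicity: compound-treated PR-UAS-bla HEK293T cells (16 hr, 37C, 5% CO2) were assayed with CellTiter-Glo, luminescence measured after 30 min at room temperature.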

Test [7] is described as follows: qHTS assay to identify small molecule antagonists of the TGF-beta/Smad signaling pathway - cell viability counter screen (AID 1346824). Further: nearly all actives have a fitted effect of over 50% in size. A digest of the protocol:
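SBE-bla HEK 293T cells were plated overnight at 37 C, then given compounds in DMSO plus TGF-beta1 (added as 0.25 ng/mL solution) for 5 hr. After the bla read, CellTiter-Glo was added to the same wells and luminescence read after 30 min at room temperature.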

Test [8] is described as follows: qHTS assay to identify small molecule agonists of the TGF-beta/Smad signaling pathway (AID 1346859; active means well fitted activation curve with a large enough effect in the signal ratio in the repeat runs, not every such curve was filed as active; the % refers to the signal ratio; further: series mostly up to about 77 µM). Summed up: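 Smad-responsive beta-lactamase reporter cells (HEK 293T) received compounds from DMSO stocks after overnight attachment, were incubated 5 hr, then treated 2 hr with FRET substrate before dual-emission fluorescence measurement (405 nm excitation).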
For test [9], the target named is Thyrotropin-releasing hormone receptor (Homo sapiens) (UniProt P34981). Kind of test: qHTS assay to identify small molecule antagonists of the thyrotropin-releasing hormone receptor (TRHR) signaling pathway (AID 1346877; active means well fitted inhibition curve with a large enough effect in the repeat runs, not every such curve was filed as active; further: series mostly up to about 51 µM). A digest of the protocol: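 HEK293/TRHR cells, 18 h, 37 °C; Ca2+ dye 2 h; cpd 5 min RT; TRH 1 nM final; fluorescence read 3 min, 1 s intervals; 15 concs, triplicate.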
Sequence of Thyrotropin-releasing hormone receptor (Homo sapiens) (P34981 whole entry, looked up): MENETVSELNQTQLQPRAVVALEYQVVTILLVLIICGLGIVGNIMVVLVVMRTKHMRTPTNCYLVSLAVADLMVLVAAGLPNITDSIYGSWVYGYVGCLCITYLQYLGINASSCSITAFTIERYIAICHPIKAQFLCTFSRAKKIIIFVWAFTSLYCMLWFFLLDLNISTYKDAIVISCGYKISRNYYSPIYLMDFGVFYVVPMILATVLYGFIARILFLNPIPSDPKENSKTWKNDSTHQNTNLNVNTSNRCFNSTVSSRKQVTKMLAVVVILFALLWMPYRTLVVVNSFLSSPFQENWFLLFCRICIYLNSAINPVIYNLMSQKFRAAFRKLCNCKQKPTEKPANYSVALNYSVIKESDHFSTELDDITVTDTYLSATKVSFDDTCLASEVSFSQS

The target is the same in test [10]. Kind of test: qHTS assay to identify small molecule agonists of the thyrotropin-releasing hormone receptor (TRHR) signaling pathway (AID 1346891; calls by dose curve;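 further: HEK293 cells expressing TRHR with calcium dye readout; series mostly up to about 58 µM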). Summed up:
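Agonist-mode calcium mobilisation screen: TRHR-transfected HEK293 cells cultured overnight (18 h), dye-loaded for 2 h at 37 °C, exposed to compounds, and monitored by fluorescence for 3 min.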

Test [11] can be described thus: Human pregnane X receptor (PXR) small molecule agonists, qHTS cell viability counter screen (AID 1346977). Further: nearly all actives have a fitted effect of over 50% in size. Summed up:
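Measures live-cell protease fluorescence (CellTiter-Fluor) in PXR-Luc HepG2 cells treated 24hr with compounds at 37C. Cells had 5hr to attach before pin transfer of DMSO solutions.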

The nature of test [12]: Caspase-3/7 induction in HepG2 cells by small molecules, qHTS assay (AID 1346978). Further: nearly all actives have a fitted effect of over 15% in size. Summed up:
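Wild-type HepG2 cells (2,000/well) were settled 5 h at 37 C, 5% CO2, then exposed to compounds in DMSO for 17 h. Caspase-3/7 activity was read by luminescence 30 min after adding Caspase-Glo 3/7 reagent at room temperature.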

Test [13] is described as follows: Caspase-3/7 induction in CHO-K1 cells by small molecules, qHTS cell viability counter screen (AID 1346979). Further: nearly all actives have a fitted effect of over 35% in size. Summed up:
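In the same wells as the caspase read, viability of compound-treated wild-type CHO-K1 cells was assessed using CellTiter-Fluor, added after 16hr at 37C and measured by fluorescence following 1hr further incubation.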

Test [14] can be described thus: Caspase-3/7 induction in CHO-K1 cells by small molecules, qHTS assay (AID 1346980). Further: nearly all actives have a fitted effect of over 15% in size. A digest of the protocol: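 Wild-type cells were seeded at 1,500 per well and settled 5 hr at 37 C, 5% CO2, then exposed to DMSO-dissolved compounds for 17 hr. Caspase-Glo 3/7 reagent was added, and luminescence was read after 30min at room temperature.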
A short description of test [15]: Caspase-3/7 induction in HepG2 cells by small molecules, qHTS cell viability counter screen (AID 1346981). Further: series mostly up to about 92 µM; nearly all actives have a fitted effect of over 30% in size. Summed up:
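Fluorescence read-out of live-cell protease activity (CellTiter-Fluor) after 1 hr with reagent. This was measured in the same wells as the caspase-3/7 luminescence, on HepG2 cells exposed to DMSO-dissolved compounds for 16 hr at 37 C.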

In test [16] the target is Nuclear receptor subfamily 1 group I member 2 (Homo sapiens) (UniProt O75469). Kind of test: Human pregnane X receptor (PXR) small molecule agonists, qHTS assay (AID 1346982). Further: nearly all actives have a fitted effect of over 35% in size. Further: potency means the concentration at half of the fitted maximal effect. Summed up:
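HepG2 PXR-Luc reporter line, 5% charcoal-stripped FBS; 5 hr pre-incubation, compound (DMSO) 24 hr at 37 C/5% CO2; ONE-Glo 30 min RT; luminescence read-out.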

A short description of test [17]: qHTS assay to identify small molecule agonists of the TGF-beta/Smad signaling pathway - cell viability counter screen (AID 1346829). Further: top concentration of the series differs between compounds; nearly all actives have a fitted effect of over 45% in size. Summed up: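 CellTiter-Glo luminescence readout; SBE-bla HEK 293T cells, overnight plating, compound 5 hr at 37 C/5% CO2, then bla substrate 2 hr RT, then CellTiter-Glo 30 min RT.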
Test [18] concerns the target Nuclear receptor subfamily 1 group I member 2 (Homo sapiens) (UniProt O75469). Put plainly: CYP3A4 induction through human pregnane X receptor (PXR) by small molecules, qHTS assay (AID 1346984). Further: nearly all actives have a fitted effect of over 40% in size. A digest of the protocol: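 HepG2-derived DPX-2 line carrying PXR plus a CYP3A4-promoter luciferase reporter; cells plated 5 hr, compound-exposed 24 hr at 37C. CYP3A4 activity probed with 3uM (final) Luciferin-IPA for 3hr, then luciferase read after One-Glo.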

Test [19] shares this target. Put plainly: Human pregnane X receptor (PXR) activation by small molecules, qHTS assay (AID 1346985). Further: nearly all actives have a fitted effect of over 40% in size. A digest of the protocol: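 DPX-2 cells (HepG2 co-transfected with a PXR response element and a CYP3A4-promoter luciferase construct) were seeded at 2,000 per well, rested 5 hr at 37C, then exposed to DMSO-dissolved compounds for 24 hr. Activation was read as luciferase luminescence.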

The values that follow come from PubChem BioAssay (Tox21).

Values without a mark were called inactive. Results filed as inconclusive are left out. The source made the active and inactive calls. Unless noted, the call rests on the fitted dose curve; in most records, active means well fitted curve in the direction sought with a large enough effect in the repeat runs; inconclusive means weak or mixed curves; inactive means no such curve, though single readings can be large; an effect the other way counts as inactive or inconclusive.

Sequence of Nuclear receptor subfamily 1 group I member 2 (Homo sapiens) (O75469 whole entry, looked up): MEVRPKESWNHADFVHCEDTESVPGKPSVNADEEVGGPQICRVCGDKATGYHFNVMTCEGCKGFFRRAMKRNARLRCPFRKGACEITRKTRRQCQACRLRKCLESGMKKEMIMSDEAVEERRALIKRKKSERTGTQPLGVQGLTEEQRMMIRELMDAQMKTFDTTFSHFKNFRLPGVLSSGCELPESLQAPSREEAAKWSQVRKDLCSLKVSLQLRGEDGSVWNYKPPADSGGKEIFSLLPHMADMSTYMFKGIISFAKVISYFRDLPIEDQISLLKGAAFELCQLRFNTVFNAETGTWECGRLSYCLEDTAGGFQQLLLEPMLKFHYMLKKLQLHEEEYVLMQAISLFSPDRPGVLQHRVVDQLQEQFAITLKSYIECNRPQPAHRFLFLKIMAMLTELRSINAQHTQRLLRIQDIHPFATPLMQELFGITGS
Sequence of Thyrotropin receptor (Homo sapiens) (P16473 whole entry, looked up): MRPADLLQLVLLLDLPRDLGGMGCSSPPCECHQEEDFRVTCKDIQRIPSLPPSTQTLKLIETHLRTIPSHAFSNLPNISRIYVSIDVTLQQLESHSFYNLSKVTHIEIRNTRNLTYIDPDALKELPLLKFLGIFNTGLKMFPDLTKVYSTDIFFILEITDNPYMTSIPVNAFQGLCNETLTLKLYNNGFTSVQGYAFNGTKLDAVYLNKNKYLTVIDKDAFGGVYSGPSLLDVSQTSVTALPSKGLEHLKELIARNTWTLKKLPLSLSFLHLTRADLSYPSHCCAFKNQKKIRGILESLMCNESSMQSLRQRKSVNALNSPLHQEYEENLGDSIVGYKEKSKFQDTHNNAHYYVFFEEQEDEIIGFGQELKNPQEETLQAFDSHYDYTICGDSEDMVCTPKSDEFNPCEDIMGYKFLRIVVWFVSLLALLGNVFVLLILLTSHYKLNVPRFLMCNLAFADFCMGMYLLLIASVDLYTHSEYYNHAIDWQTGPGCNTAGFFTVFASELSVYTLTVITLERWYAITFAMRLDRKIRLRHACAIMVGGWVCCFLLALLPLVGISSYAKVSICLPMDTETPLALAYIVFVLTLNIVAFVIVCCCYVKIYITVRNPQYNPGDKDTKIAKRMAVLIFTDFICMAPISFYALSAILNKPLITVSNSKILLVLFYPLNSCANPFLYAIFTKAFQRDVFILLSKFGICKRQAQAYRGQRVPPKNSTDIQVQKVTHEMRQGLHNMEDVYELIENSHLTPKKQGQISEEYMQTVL

`C=C(C)C(=O)OCCCCCCCCCCCCC`: the Potency result in test [1], in test [2], in test [3], in test [4], in [5] and in [6] was “inactive” throughout. Moreover, the Potency entry in [7], in [8], in test [10], in test [11], in [12] and in test [13] was “inactive” throughout. In addition, the Potency entry in [14], in test [15] and in test [16] was “inactive” throughout. In addition, in test [9], the outcome was inactive.

`C=C1CCC2CC1C2(C)C` (stereo not given): the Potency result in test [1], in test [2], in test [3], in test [4], in [5] and in test [6] was “inactive” in each case. Besides, the Potency entry in test [7], in [17], in test [8], in test [10], in test [11] and in [12] was “inactive” in each case. Further, the Potency result in test [13], in test [14], in test [15] and in [16] was “inactive” each time. Further, the call in test [9] was inactive.

For the molecule `O=C1c2ccccc2C(=O)C1c1nc2ccccc2c(Br)c1O`, the Potency entry in [1], in test [2], in [3], in test [4], in test [5] and in test [6] was “inactive” each time. Further, the Potency result in test [7], in [17], in test [10], in test [11] and in test [12] was “inactive” each time. In test [9], the outcome was inactive. For the same molecule, the Potency in test [16] is 61.1 µM (active).

`O=C(Cn1ccnc1[N+](=O)[O-])NCCO`: the Potency result in test [1], in test [2], in [3], in [4], in test [5] and in test [6] was “inactive” each time. The Potency result in [7], in [17], in test [8], in [10], in [11] and in test [12] was “inactive” throughout. For the same molecule, the Potency result in test [13], in [14], in [15] and in test [16] was “inactive” in each case. For the same molecule, the outcome in [9] was inactive.

Take `CC(CO)CO`: the Potency entry in test [1], in [2], in test [3], in test [4], in [5] and in test [6] was “inactive” throughout. In addition, the Potency result in test [7], in test [8], in test [10], in test [11], in test [12] and in [13] was “inactive” throughout. In addition, the Potency entry in test [14], in [15] and in test [16] was “inactive” each time. Besides, in [9], the result was inactive.

Take `Cc1cc(C)c(N)cc1C`: the Potency result in [1], in [2], in test [3], in test [4], in test [5] and in [6] was “inactive” throughout. Besides, the Potency result in test [7], in test [17], in test [8], in [11], in [12] and in test [13] was “inactive” each time. For the same molecule, the Potency result in [14] and in test [15] was “inactive” throughout.

In the case of `CC1CC(C)C(=O)C1=O` (stereo not given), the Potency result in [1], in [2], in [3], in test [4], in [5] and in test [6] was “inactive” each time. The Potency result in test [7], in test [17], in test [8], in [10], in test [12] and in [15] was “inactive” each time. Besides, in [16], the Potency entry was “inactive”. The call in test [9] was inactive.

Regarding `NNC(=O)CP(=O)(c1ccccc1)c1ccccc1`, the Potency result in test [1], in [2], in [3], in [4], in test [5] and in [7] was “inactive” in each case. In addition, the Potency entry in test [17], in test [8], in test [10], in test [11], in test [12] and in test [13] was “inactive” throughout. Besides, the Potency entry in test [14], in [15], in test [16], in [18] and in [19] was “inactive” in each case. Besides, the result in [9] was inactive.
